Measurements: the supplement of paper PMC4894684
Structures can show the parent of a compound that is named as a salt. ± gives the standard deviation of the averaged measurements.

Test system: Toxoplasma gondii RH (in HFF)
Test: parasite growth relative to the screen mean (all compounds = 100%); higher = less inhibition of parasite growth
Details: 5 µM; 72 h; oxygen 21 %
How it was run: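 Library compounds, held as 10 mM DMSO stocks, were pinned to 5 µM final onto confluent human foreskin fibroblasts in 96-well plates. The cells were infected within 2 h with RH β-Gal–GFP Toxoplasma (MOI 1:5), grown 72 h at 21% O2, and assayed for parasite number by CPRG β-Gal using in-plate standard curves. Growth is reported relative to the screen mean, in which all compounds = 100%, averaged over two screens, and CellTiter-Blue checked uninfected host-cell viability.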

| SMILES | parasite growth [%] |
| --- | --- |
| COc1ccccc1N1CCN(CCCCN2C(=O)c3ccccc3C2=O)CC1 [NAN-190 hydrobromide] | 133 ± 11 |
| Cc1ccc([N+](=O)[O-])cc1S(=O)(=O)N(C)C | 74.2 ± 14 |
| Oc1cc2c(c(Cl)c1O)CCNCC2c1ccccc1 (stereo not drawn) | 103 ± 32 |
| CCCCCCNC(=O)Nc1ccc(S(=O)(=O)Nc2ccc(CCNC[C@H](O)COc3ccc(O)cc3)cc2)cc1 | 170 ± 26 |
| O=c1[nH]ccc2c(S(=O)(=O)N3CCCNCC3)cccc12 [HA 1100 hydrochloride] | 122 ± 10 |
| COc1ccc(Nc2ncnc3ccc(OC)cc23)cc1 [MPMQ hydrochloride] | 146 ± 14 |
| O=C1CCc2cc(OCCCCc3nnnn3C3CCCCC3)ccc2N1 [Cilostazol] | 74.6 ± 3.3 |
| CC(=N)NCc1cccc(CN)c1 [1400W dihydrochloride] | 74 ± 48 |
| CC(C)(C)c1ccc(/C=C/C(=O)Nc2ccc3c(c2)OCCO3)cc1 | 133.4 ± 1 |
| CN(C)CCCSc1ccccc1NC(=O)/C=C/c1ccccc1 [Cinanserin hydrochloride] | 120 ± 9.6 |
| O=C(/C=C/c1ccccc1)NC(NC(=S)Nc1cccc2cccnc12)C(Cl)(Cl)Cl (stereo not drawn) [Salubrinal] | 86.2 ± 17 |
| C[C@H](NC(=O)/C(C#N)=C/c1ccc(O)c(O)c1)c1ccccc1 [Tyrphostin B44, (+) enantiomer] | 154 ± 41 |
| CC(C)(C=O)Cc1cc(C(C)(C)C)c(O)c(C(C)(C)C)c1 | 199 ± 11 |
| NC(C(=O)O)c1ccc(C(=O)O)c(C(=O)O)c1 (stereo not drawn) | 141 ± 3 |
| COC(=O)C1=C(C)NC(C)=C(C(=O)OC)C1c1ccccc1[N+](=O)[O-] [Nifedipine] | 110 ± 36 |
| CN(Cc1ccccc1)C(=O)[C@H](Cc1ccc2ccccc2c1)NC(=O)[C@@H]1C[C@@H](O)CN1C(=O)c1cn(C)c2ccccc12 | 138 ± 4.8 |
| O=C(Nc1ccccc1)c1cc([N+](=O)[O-])ccc1Cl | 103 ± 18 |
| CC(C)N1Cc2cc(S(C)(=O)=O)ccc2N(CCN2CC=C(c3c[nH]c4cc(F)ccc34)CC2)S1(=O)=O | 181 ± 36 |
| O=C(NCCO[N+](=O)[O-])c1cccnc1 [Nicorandil] | 109 ± 12 |

| SMILES | parasite growth [%] |
| --- | --- |
| COC(=O)C1=C(C)NC(C)=C(C(=O)OC(C)C)C1c1cccc2nonc12 (stereo not drawn) [Isradipine] | 43.3 ± 5.6 |
| CN(C)CCC1(c2ccc(Cl)cc2)Cc2ccccc2C(=O)O1 (racemic) [(±)-AC 7954 hydrochloride] | 98.7 ± 67 |
| CCN1CCC[C@H]1CNC(=O)c1cc(S(N)(=O)=O)ccc1OC [(S)-(-)-Sulpiride] | 93.2 ± 3.8 |
| COc1cccc(-c2cc(=O)c3ccccc3o2)c1N | 93.9 ± 37 |
| O=C(NCCCN1CCC2(CC1)OCc1ccccc12)[C@H]1CCCN1Cc1ccccc1 | 136.9 ± 0.99 |
| NC(=O)N/N=C/c1ccc(Oc2ccc(F)cc2)cc1 | 145 ± 19 |
| Oc1ccc(Nc2nc(-c3ccc(Cl)cc3)cs2)cc1 | 26.9 ± 8 |
| CC[C@@H]1C(=O)OC[C@@H]1Cc1cncn1C [Pilocarpine hydrochloride] | 76.5 ± 19 |
| CCC1(c2ccccc2)C(=O)NCNC1=O [Primidone] | 113 ± 18 |
| O=C(O)CN1C(=O)c2cccc3cccc(c23)C1=O [Alrestatin] | 100 ± 26 |
| CN(C)C(=O)n1nnnc1Cc1ccc(-c2ccccc2)cc1 | 84.9 ± 38 |
| CC[C@H](NC(=O)c1c(C)c(-c2ccccc2)nc2ccccc12)c1ccccc1 | 98.6 ± 3.1 |
| O=C(O)COCCN1CCN(C(c2ccccc2)c2ccc(Cl)cc2)CC1 (stereo not drawn) [Cetirizine dihydrochloride] | 136 ± 34 |
| CC1C(=O)OC2C(O)C34C5CC(C(C)(C)C)C36C(OC(=O)C6O)OC4(C(=O)O5)C12O (stereo not drawn) [Ginkgolide B] | 82.1 ± 27 |
| NC(N)=Nc1ccc(Cl)cc1 [4-Chlorophenylguanidine hydrochloride] | 125 ± 3.5 |
| COc1ccc2c(c1)c(CC(=O)O)c(C)n2C(=O)c1ccc(Cl)cc1 [Indomethacin] | 150 ± 30 |
| CS(=O)(=O)c1ccc(Cn2c3c(c4cc(F)cc(F)c42)CCCC3CC(=O)O)cc1 (stereo not drawn) | 120 ± 6.7 |
| c1cc2c3c(c1)c1c(n3CCNC2)CCCC1 [WAY 629 hydrochloride] | 130 ± 4 |
| CCN(c1ccccc1)c1cc(=NC)n(C)c(C)n1 | 59 ± 11 |
